# PubChem BioAssay (NCATS)
# Inconclusive results are not listed. Where a call stands in place of a potency, no number is given. The source made the active and inactive calls. Calls come from the whole dose curve; as a rule, active = well fitted inhibition curve with a large enough effect; inconclusive = small, poorly fitted or top-dose-only effect; inactive = no such curve, though single readings can be large or run the other way.
# Test: NS1 protein of Zika virus - qHTS assay to identify small molecule inhibitors in human HEK 293 cells (AID 1347053); note: nearly all actives have a fitted effect of over 55% in size
# Settings: HEK293 ZIKV MR766 infection, NS1 TR-FRET, 24 h; series mostly up to 46.1 µM
# Description: National Center for Advancing Translational Sciences [NCATS]
# Johns Hopkins University School of Medicine
# The non-structural 1 (NS1) protein of zika virus is known to associate with the viral replication complex. This cell-based TR-FRET ZIKV NS-1 assay measures the increased NS-1 protein in human HEK 293 cells after a 24-hour Zika virus infection by a TR-FRET assay readout. A decrease in the Time-resolved fluorescence energy transfer (TR-FRET) signal in this assay by small molecule treatment indicates an inhibitory effect of the small molecule on the expression of Zika virus NS1 correlating with Zika virus replication.
# HEK 293 cells were cultured in EMEM (ATCC, Cat. # 30-2003) medium with 10% fetal bovine serum (GE healthcare Life Sciences, Cat. # SH30071.03), and 1% Pen/Strep (Gibco, Cat. # 15140-122). Cells were seeded in the assay plate and incubated at 37 C with 5% CO2 for 20 hours. Compounds were added to cells and incubated for one hour before addition of ZIKV MR766 strain solution to cells (MOI = 0.5). After an incubation at 37 C for 24 hours, the reagent mixture of TR-FRET ZIKV NS1 assay using two anti-ZIKV NS1 antibodies was added to assay plates. The TR-FRET signals in assay plates were measured using an Envision plate reader (PerkinElmer). Data were normalized by using the cell-containing wells without ZIKV as a negative control (0% NS-1) and wells containing ZIKV infected cells as a positive control (100% NS-1 level).
row,SMILES,Potency
1,CC(=O)O[C@@H]1C(=O)O[C@@H]2[C@H]1OC(=O)[C@@H]2OC(C)=O,inactive
2,C/C(=C1\CCOC(=O)S1)N(C=O)Cc1cnc(C)nc1N,inactive
3,OC1(c2ccc(Cl)cc2)CCNCC1,inactive
4,Nc1c[n+](N2CCOCC2)no1,inactive
5,CC(C)(C)C(O)/C=C/c1ccc2c(c1)OCO2 (stereo not given),inactive
6,O=C1Cc2cc(Cl)ccc2N1,inactive
7,Cn1cnc2c(NCc3ccccc3)nc(NCCO)nc21,inactive
8,C/C(=N\O)[C@@H](C)NCC(C)(C)CN[C@H](C)/C(C)=N/O,inactive
9,N[C@@H](Cn1ccc(=O)c(O)c1)C(=O)O,inactive
10,Cc1ncc([N+](=O)[O-])n1C,inactive
11,O=C(O)C1CCC1,inactive
12,CC[N+]1(CC)CCC(=C(c2ccccc2)c2ccccc2)C1C (stereo not given),inactive
13,CCCCN(CCN(CCCC)C(=O)N1CCOCC1)C(=O)N1CCOCC1,inactive
14,CC1CCCCN1CCCOC(=O)c1ccc(OC2CCCCC2)cc1 (stereo not given),inactive
15,O=C(O)C(=O)Nc1cccc(-c2nn[nH]n2)c1,inactive
16,CC(=O)OCC(=O)Nc1cc(C#N)cc(NC(=O)COC(C)=O)c1Cl,inactive
17,NC(=O)NS(=O)(=O)c1ccc(Cl)cc1,inactive
18,Cc1ccc(C(=O)Oc2ccc(C(O)CNC(C)(C)C)cc2OC(=O)c2ccc(C)cc2)cc1 (stereo not given),inactive
19,C[C@H]1NCc2cc(-c3ccc4c(=O)c(C(=O)O)cn(C5CC5)c4c3OC(F)F)ccc21,inactive
20,Cc1coc2ccccc2c1=O,inactive

row,SMILES,Potency
1,N#Cc1cc(NC(=O)C(=O)O)c(Cl)c(NC(=O)C(=O)O)c1,inactive
2,O=C(O)c1ccccc1S,inactive
3,CC(C)CCCC(C)NCCC(C)C (stereo not given),inactive
4,CN1N=C(C(N)=O)CCC1=O,inactive
5,CCN(CC)CCNC(=O)c1ccc(NS(C)(=O)=O)cc1,inactive
6,Nc1nc(=O)n([C@@H]2O[C@H](CO)[C@@H](O)[C@@H]2F)cc1I,inactive
7,CCCC(=O)O[C@]1(C(=O)CC)CC[C@H]2[C@@H]3CCC4=CC(=O)CC[C@]4(C)[C@H]3[C@@H](O)C[C@@]21C,inactive
8,CCCCCCCCCCCCCCCCCCN(C)C,inactive
9,O=C(O)c1ccc(OCCN2CCCCC2)cc1,inactive
10,O=C1CCCc2c(O)cccc21,inactive
11,Cc1oc(=O)oc1COC(=O)[C@@H]1N2C(=O)[C@@H](NC(=O)[C@H](N)c3ccccc3)[C@H]2SC1(C)C,inactive
12,O=C(O)c1ccccc1Nc1cc(Cl)ccc1C(=O)O,inactive
13,O=C(O)Cn1cnnn1,inactive
14,Nc1ccc2c(c1)CN1C(=O)c3ccccc3C1=N2,inactive
15,O=C(OCCN1CCOCC1)c1cccnc1Nc1cccc(C(F)(F)F)c1,inactive
16,NS(=O)(=O)c1cc(C(=O)NN2C[C@H]3[C@H]4CCC(C4)[C@H]3C2)ccc1Cl,inactive
17,NC(N)=NCCCCN=C(N)N,inactive
18,CCCCOC(=O)CCCCCCCCC(=O)OCCCC,inactive
19,O=C(NN1CCCC1)NS(=O)(=O)c1ccc(Cl)cc1,inactive
20,OCc1c[nH]c2ccccc12,inactive
